# D1 ag: agonists of human D1 dopamine receptor; P21728; HEK293 T-REx D1 cells, calcium flux, agonist mode; activation, % at 2 µM; 360,000 tested, 1% active; in the data active means activation above about 30%; further: 0% is about no effect
#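 Agonism was scored from calcium flux recorded over 180 s (1 read/s) after pintool compound addition, following a 10-cycle baseline. Cells were inducible force-coupled HEK293 TREx D1, plated overnight at 30 C and loaded with no-wash calcium dye.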
# DRD3 antagonist: D3 dopamine receptor (human) antagonism; 360,000 tested, 2.5% active; max response, negative = inhibition, %; P35462; AID 652054; D3R cells, DiscoveRx beta-arrestin luminescence, antagonist mode; active compounds read low; in the data active means max response below about -50%; inconclusive means no clear call, values can overlap the other calls; further: on the % scale 0 is the no-effect control and ±100 the full control effect
# Target sequence (P35462 whole entry, looked up): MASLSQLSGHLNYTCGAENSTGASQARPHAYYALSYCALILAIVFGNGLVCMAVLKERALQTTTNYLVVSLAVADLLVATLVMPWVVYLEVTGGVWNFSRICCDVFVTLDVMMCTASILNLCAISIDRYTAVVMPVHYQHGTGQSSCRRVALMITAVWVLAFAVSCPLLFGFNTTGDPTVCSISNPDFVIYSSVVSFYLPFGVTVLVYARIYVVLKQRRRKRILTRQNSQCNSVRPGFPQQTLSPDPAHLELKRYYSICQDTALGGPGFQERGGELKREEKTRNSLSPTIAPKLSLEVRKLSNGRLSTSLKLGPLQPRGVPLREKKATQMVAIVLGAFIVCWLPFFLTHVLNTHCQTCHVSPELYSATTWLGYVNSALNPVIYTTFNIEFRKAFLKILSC
#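 Cells plated overnight at 1500 cells/well, then exposed to library compounds with dopamine controls for 90 minutes at 37 degrees C. DiscoveRx reagent added for 30–60 minutes at room temperature; luminescence read, quantitative HTS format.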
# D1 antag: human D1 dopamine receptor antagonism | P21728 | HEK293 TREx D1 cells, calcium flux, dopamine EC80; active compounds read low | activity change, negative = inhibition, % at 10 µM | 360,000 tested, 3.2% active | AID 504652; in the data active means activity change below about -30%; further: on the % scale 0 is the no-effect control and ±100 the full control effect
#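 HEK293 T-REx cells expressing inducible, force-coupled D1 receptor; no-wash Ca dye, 30–90 min RT. Cmpd → 180 s read at 1 Hz → EC80 DA → 180 s read.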
# D1 PAM: human D1 dopamine receptor positive modulation | HEK293 TREx D1 cells, calcium flux, dopamine EC20 potentiation | potentiation, % at 10 µM | 360,000 tested, 0.036% active; in the data active means potentiation above about 30%; further: 0% is about no effect
# DRD3 agonist: activates the human D3 dopamine receptor. AID 652048. max activation, %. P35462. 410,000 tested, 0.58% active. D3R DiscoveRx beta-arrestin cells, luminescence, 90 min; in the data active means max activation above about 30%; further: 0% is about no effect
#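 Agonist-mode cell screen: cells plated at 1500/well and incubated overnight at 37 °C, then exposed to library compounds for 90 min at 37 °C. Detection reagent was added for 30–60 min at room temperature, and luminescence was read.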
# * = called active by the depositor; ? = inconclusive; . = not tested or not shown. An excerpt weighted towards active compounds, which were near 6.1% of everything screened.
SMILES,D1 ag,DRD3 antagonist,D1 antag,D1 PAM,DRD3 agonist
O=C(NC(c1ccc(F)cc1)c1ccc2ccccc2n1)C1CCN(Cc2ccc(Oc3ccccc3)cc2)CC1 (configuration not stated),.,-89*,.,.,-25
Cc1ccc2oc(=O)c3cnn(CC(=O)N4CCN(c5ccccc5F)CC4)c3c2c1,1,.,-5,0,13
COc1ccc(CCNC(=O)c2ccc(Cn3c(=O)c4cccn4c4cccnc43)cc2)cc1OC,0,.,8,-3,15
COc1ccc(C2=NS(=O)(=O)N(C)C(C(=O)Nc3ccc(OC)c(OC)c3)=C2)cc1,2,-3,-34*,-12,3
CCn1c(C(=O)N2CCC(C(=O)N3CCN(c4cc(C)ccc4C)CC3)CC2)cc2sccc21,-1,.,-36*,-3,-3
Cc1ccc(CC(=O)Nc2ccc(F)c([N+](=O)[O-])c2)cc1,9,6,-43*,-9,2
COc1cccc(NC(=O)C(=O)NCCc2csc(-c3ccc(C(F)(F)F)cc3)n2)c1,4,.,-14,-6,4
CCOC(=O)C1CCN(c2ncnc3c2nc2n3CCCCC2)CC1,0,.,2,5,1
c1ccc(-c2csc(CN3CCCCC3)n2)cc1,.,-50*,.,.,-17
O=C(CSc1nc2c([nH]c3ccccc32)c(=O)n1-c1ccccc1)NCC1CCCO1 (configuration not stated),0,-84*,10,4,-23
Cc1ccc(Cl)c(OCCCCN(C)Cc2ccccc2)c1,3,-90*,-29,-12,-63
COc1cccc2sc3cc(C#CC4(O)CCCCC4)ccc3c(=O)c12,.,203,.,.,63*
COc1ccc(Cn2c(=O)c3oc4ccccc4c3n(Cc3ccccc3)c2=O)cc1,2,.,-4,-1,10
Cc1cccc(N2CCN(C(=O)Cn3ncc4c3-c3cc(C)ccc3OC4)CC2C)c1 (configuration not stated),0,.,37,10,32*
O=C(Cc1ccc(NC(=O)N2CCCCc3ccccc32)cc1)NCc1ccccc1,2,.,-12,2,-2
Cc1cccc(-c2ccc3ncnc(N(C)Cc4ccco4)c3c2)c1,4,.,0,3,.
CCCCN(CCCC)C1=C(C(=O)c2ccccc2)N(C)S(=O)(=O)c2ccccc21,-1,.,1,0,2
CC(=O)N[C@H]1[C@H]([C@H](O)[C@H](O)CO)OC(C(=O)O)=C[C@@H]1N=C(N)N,.,.,.,.,-7
O=C(CSc1ccccn1)Nc1nonc1[N+](=O)[O-],3,-70*,-17,-2,-3
COC(=O)c1scc(-c2ccc(C)cc2)c1S(=O)(=O)N1CCN(c2ccc(C(C)=O)cc2)CC1,5,.,2,-5,-17
CCCn1c(SCC(=O)c2cc(C)n(-c3cc(C)on3)c2C)n[nH]c1=O,14,11,-8,-2,31*
CCn1ccc2cc(S(=O)(=O)N3CCCN(C(=O)Nc4ccc(C)c(F)c4)CC3)ccc21,2,.,-31*,-3,-6
Cc1ccc(CSc2nnc(C)c(=O)n2N)cc1,1,5,-48*,3,1
CC(=O)c1ccc(C(=O)Nc2nnc(-c3ccc(Cl)cc3)o2)cc1,0,-6,-32*,-9,0
CC(=O)c1ccc(OCc2cn(CC(=O)c3ccc(O)cc3)nn2)c(C)c1,.,-24,.,.,-6
SMILES,D1 ag,DRD3 antagonist,D1 antag,D1 PAM,DRD3 agonist
CN(Cc1ccccc1)c1nc(-c2ccc([N+](=O)[O-])cc2)nc2ccccc12,11,-54*,19,1,3
CN(CC(=O)Nc1ccccc1Cl)CC(=O)N(C)c1c(N)n(Cc2ccccc2)c(=O)[nH]c1=O,.,-16,.,.,-8
CC(C)CN1C(=O)NC2(CCCc3ccccc32)C1=O (configuration not stated),1,4,-80*,11,-8
O=C(NCCN1CCN(c2ccccc2F)CC1)c1ccc2nc3ccccc3c(=O)n2c1,0,-58*,8,2,3
COc1ccc(-c2ccc(OC)c([C@H]3[C@H]4C=CC[C@@H](C)[C@@H]4C(=O)N3Cc3ccccc3)c2)cc1C,3,0,-5,-2,-32
CN(C)CCCSc1nc2ccccc2s1,8,-82*,-4,13,-25
COCC(=O)N1CCC(Oc2ccc(C(=O)NCc3cc(C)no3)cc2)CC1,3,3,-8,3,1
CC(NC(=O)Cn1ccc2cc(S(=O)(=O)N3CCCCCC3)ccc21)c1ccccc1 (configuration not stated),4,.,-4,0,-11

# Screening results as filed in PubChem.
